# High-throughput results from PubChem.
# Peg3 promoter: Peg3 promoter activity inhibition; 360,000 compounds, 1.7% hits; HeLa PEG-Prom luciferase reporter, luminescence, overnight; inhibition, % at 20 µM;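 active = inhibition of at least 50% at 20 µM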
# HIF-2a inh: inhibitors of HIF-2a; 786-0 RCC cells HIF-2a reporter, luciferase luminescence, overnight; inhibition, % at 18.8 µM; 360,000 compounds, 0.72% hits; AID 624352;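 active = inhibition of the luminescence signal of 40% or more relative to plate controls, in a single-dose primary screen at 18.75 µM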
# KKLEB cytotox: reduces viability of KKLEB cystic fibrosis airway cells. KKLEB CF airway cells viability, ATPlite luminescence, overnight; stronger effect = lower value; cells stimulated with P. aeruginosa culture filtrate. activity change (cytotoxicity), % at 5 µM. 360,000 compounds, 0.36% hits. AID 602141;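 active = corrected activity change at or below -50% at 5 µM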
# CF NFkB inh: blocks PAF-induced NF-kB reporter in cystic fibrosis cells. KKLEB NF-kB-GFP reporter, GFP fluorescence overnight. inhibition, % at 5 µM. 360,000 compounds, 0.86% hits;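 active = at least 50% inhibition at 5 µM, scaled per plate between neutral and stimulator controls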;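 also: PAF is a Pseudomonas aeruginosa culture filtrate used as stimulus; plate controls were PAF-stimulated DMSO wells for no effect and unstimulated DMSO wells for full effect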
# MITF TRPM1 inh: reduces MITF-dependent TRPM1 promoter luciferase signal; SK-MEL-5 TRPM1 promoter luciferase, 24 h; inhibition, % at 12.5 µM; 330,000 compounds, 0.83% hits; AID 488899;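 active = mean inhibition across replicates of 60% or more, whatever share of single replicates reaches that level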
# Shn3 3UTR inh: inhibitors of Schnurri-3 3'UTR reporter in osteoblasts; Clone20 osteoblast Shn3 3'UTR firefly luciferase, 24 h; inhibition, % at 12.5 µM; 360,000 compounds, 0.52% hits; AID 588674;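 active = mean inhibition of at least 75% with every replicate also reaching 75%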;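 also: 0% = median of neutral control wells and 100% = pilot-screen positive control compound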
# CF NFkB conf: confirmation of cystic fibrosis induced NF-kB inhibitors | KKLEB CF airway cells, PAF-induced NF-kB-GFP fluorescence, overnight | inhibition, % at 5 µM | 1,300 compounds, 64% hits | shares compounds with CF NFkB inh | AID 602472; in the data active = inhibition above about 40%;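 also: stimulus PAF is a Pseudomonas aeruginosa filtrate and not platelet activating factor; plate controls were DMSO wells with stimulus for no effect and unstimulated DMSO wells for full effect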
# The depositor's hits bear a star; x = no result shown. A selection: hits, their analogues and other compounds. The true share with any hit is near 2.8%.
SMILES,Peg3 promoter,HIF-2a inh,KKLEB cytotox,CF NFkB inh,MITF TRPM1 inh,Shn3 3UTR inh,CF NFkB conf
CCc1ccc(/C=C2\SC(=S)N(CCCC(=O)Nc3ccc(C(=O)O)cc3)C2=O)cc1,-9,-34,7,8,3,27,x
CCOC(=O)C1(C)CCN1C(=O)c1ccc2ccccc2c1 (stereo not given),-64,-95,-5,-6,x,-19,x
Cc1ccc(S(=O)(=O)c2cc3ccc(O)cc3oc2=O)cc1C,3,8,8,-22,-1,-1,x
CCOC(=O)c1c(C)[nH]c(C(=O)N/N=C/c2ccc(Br)cc2)c1C,-9,-32,-31,56*,19,8,79*
Cc1ccc(NC(=O)c2cc(=O)[nH]c3ccccc23)cc1C,-9,-1,-2,4,x,8,x
CCOc1ccc(OCCC(=O)N2CCN(S(=O)(=O)c3cccc(F)c3)CC2)cc1,20,3,-5,4,8,2,x
O=C(Nc1ccc(NC(=O)c2ccccn2)cc1)C(=O)Nc1ccc2c(c1)OCCO2,-16,-15,-47,55*,-9,-16,11
S=C1NC[C@H](c2ccccc2)N1CCCCC1CCCCC1,-2,3,-10,-13,1,16,x
O=[N+]([O-])c1cc(S(=O)(=O)N2CCCC2)ccc1O,0,19,4,-11,7,17,x
O=C1/C(=C/c2cccnc2)CCc2c1[nH]c1ccccc21,-127,-200,-14,70*,-81,55,84*
Cc1cc(C)c(OCC(=O)Nc2nnc(C3CC3)s2)c(C)c1,-7,-4,6,-6,13,-1,x
C[C@@]12CCC=C[C@H]1[C@H](c1ccc(C(F)(F)F)cc1)N(Cc1ccccc1)C2=O,19,20,-14,58*,5,6,39
COc1ccc(Cc2nnc(SCc3ccc([N+](=O)[O-])cc3)o2)cc1,7,20,0,65*,-7,-2,86*
CC(=O)c1ccc([N+](=O)[O-])c(CS(=O)(=O)c2ccccc2)c1,10,10,4,4,-5,0,x
COc1ccc(-c2c([C@H]3[C@H]4C=CC[C@@H](C)[C@@H]4C(=O)N3Cc3ccccc3)ccc3ccccc23)cc1OC,-2,15,-24,62*,12,45,46*
COc1ccc(-c2ccccc2[C@H]2[C@@H]3C=CC[C@@H](C)[C@@H]3C(=O)N2Cc2ccccc2)cc1,33,6,-26,60*,20,34,50*
CC(C)c1nc(NCCO)c(C#N)c2c1CCCC2,10,36,-10,71*,-12,9,55*
CC1Cc2ccccc2N1c1ncnc2nc[nH]c12 (stereo not given),-53,-87,1,65*,-10,-7,87*
CCOC(=O)c1c(C)c2c(=O)[nH]cnc2n1-c1ccccc1,-17,8,-5,56*,-9,3,66*
COc1ccc(NC(=O)Cn2nnc(C(=O)NCc3ccc(C)cc3)c2N)cc1Cl,7,1,-37,58*,-8,5,10
O=C(Nc1cccc(S(=O)(=O)N2CCCCC2)c1)Nc1ccc(Cl)cc1Cl,52*,-37,-46,58*,15,15,67*
Cc1c(C(=O)Nc2ccc(F)cc2)oc2ccc(S(=O)(=O)N3CCCC3)cc12,16,9,-17,13,10,-7,x
CC(C)(C)c1ccc(C(=O)c2c[nH]c(C(=O)NCc3cccnc3)c2)cc1,-79,-87,8,10,-11,26,x
O=S(=O)(c1ccc(Br)cc1)N1CCN(c2cc(-c3ccccc3)nc3ncnn23)CC1,6,-17,2,-5,-11,50,x
Cc1ccccc1N1CCN(c2ncnc3scc(-c4cccs4)c23)CC1,32,16,-7,17,10,19,x
